VCAM1 pot – TNF alpha stimulated VCAM1 expression potentiation | activation, % at 2 µM | HUVEC TNFa-stimulated VCAM-1 immunofluorescence, high-content imaging; scaled per plate to unstimulated/TNFa-only wells | actives 0.19% (n = 93,000) | AID 808;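 active = activation above the screen mean plus 3 SD, with well images confirming the hit on visual review, cut at about 28% in these data, passing the limit was not always enough; inconclusive = activation above that limit but images do not confirm it; inactive = activation not above that limit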;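 note: signal is the number of cytoplasmic VCAM-1 stained grains per positive cell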
VCAM1 pot conf – enhancers of VCAM1 induction in HUVEC – imaging, triplicate retest, confirmation. shares compounds with VCAM1 pot. AID 1034. 230 tested, under 10 active. HUVEC TNFa-stimulated VCAM-1 immunofluorescence imaging. activation, % at 2 µM;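 active = activation above 30% in triplicate retests at 2 µM, then confirmed by visual review of the well images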
Each line names hits and unclear results; the compound was inactive in the other large screens (follow-up assays come after a bar, where shown). The full list was thinned out, with hits kept by preference.

COc1ccc(CNC(=O)c2ccc(CN3CCOCC3)cc2)cc1	none
O=C(Nc1ccc(N2CCCC2)c(Cl)c1)c1cccnc1	none
O=C(NCC1CCCO1)C1CCC(=O)N1Cc1ccccc1Cl (stereo unspecified)	none
O=C(O)CCCC(=O)Nc1ccccc1C(=O)O	none
Cc1nc(SCC#N)c2c(C)c(C)sc2n1	none
CCOC(=O)C(C)n1cnc2c(cnn2-c2ccc(Cl)cc2)c1=O (stereo unspecified)	none
CC(=O)c1ccc(NS(=O)(=O)c2cccc(C)c2)cc1	VCAM1 pot 72 | VCAM1 pot conf inactive
CCn1cc([N+](=O)[O-])c(C(=O)N2N=C3/C(=C/c4cccs4)CCCC3C2c2cccs2)n1 (stereo unspecified)	none
CC(C)(C)c1ccc(OCC(=O)N2CCN(C=O)CC2)cc1	VCAM1 pot 69 | VCAM1 pot conf inactive
CCOC(=O)c1cnc2nc(COc3ccccc3)[nH]n2c1=O	none
CCCn1c(=N)n(CCOCCOCCn2c(=N)n(CCC)c3ccccc32)c2ccccc21	none
CC1=C(C)/C(=N/OC(=O)c2cccc([N+](=O)[O-])c2)C=CC1=O	none
CCc1ccc(C(=O)COC(=O)c2cccc(N3C(=O)c4c(C)nc5ccccc5c4C3=O)c2)cc1	none
COc1ccc(CN2CCCCC2C(=O)Nc2ccc(OC)c(OCC(C)C)c2)cc1OC (stereo unspecified)	none
O=C(c1ccccc1)c1cc[n+]([O-])cc1	VCAM1 pot 62 | VCAM1 pot conf inactive
Cc1c(NC(=O)CC2CC(C)OC2=O)c(=O)n(-c2ccccc2)n1C (stereo unspecified)	none
COc1cccc(C2C(C(C)=O)=C(O)C(=O)N2CCc2c[nH]c3ccccc23)c1 (stereo unspecified)	none
CCNC(=O)/N=C1/NC(=O)C(C(C)C)O1 (stereo unspecified)	none
CC/C(=C\C(=O)c1ccncc1)Nc1ccc(Br)cc1	none
CCOC(=O)c1ccccc1NC(=O)CSc1nnc(COc2ccccc2C)n1C	none
O=C(c1ccccc1)c1cc2ccccc2o1	none
COc1cccc(-c2cc(N)nn2C(=O)Nc2ccc(Cl)cc2)c1	none
CN(Cc1ccccc1)S(=O)(=O)c1ccc(NC(=S)NC(=O)C2CCCC2)cc1	none
CCOC(=O)c1cn(CC(=O)Nc2ccc3c(c2)OCCO3)nn1	none
CCCOC(=O)C1C2C=C[C@]3(CN(CCc4ccccc4)C(=O)[C@H]13)O2 (stereo partly specified)	none
C=CCn1c(SC(C)C(=O)NC2(C#N)CCCCC2)nnc1-c1ccc(OC)cc1 (stereo unspecified)	none
O=C(COc1cccc(Oc2ccccc2)c1)Nc1ncccn1	none
COc1cccc(CNC(=O)c2ccc(S(=O)(=O)N3CCCC3)cc2)c1	VCAM1 pot 79.5 | VCAM1 pot conf inactive
COc1ccc(CCN2C(=O)C(O)=C(C(=O)c3ccco3)C2c2cccs2)cc1OC (stereo unspecified)	none
COCCSc1nnc(NC(=O)CSCc2ccccc2)s1	none
CN1CCN(c2ncccc2S(=O)(=O)N2CCCCC2)CC1	none
N#CC1(C#N)C2=C(CCCC2)NC(c2ccccc2)C1(C#N)C#N (stereo unspecified)	none
CC1=CC(C)(C(Cl)Cl)C(C)=CC1=O (stereo unspecified)	none
CCOc1cccc(C(=O)Nc2ccc3oc(Cc4ccc(Cl)cc4)nc3c2)c1	none
CC(NC(=O)c1ccc(Cl)cc1)c1nnc(SCc2ccc([N+](=O)[O-])cc2)n1C (stereo unspecified)	none
O=C(O)c1[nH]nc2c1COc1ccccc1-2	none
CC1Cc2ccccc2N1C(=O)COc1nc2ccccc2nc1N1CCOCC1 (stereo unspecified)	none
COC(=O)Nc1c(C)nn(Cc2ccccc2C)c1C	none
Cc1ccc(OCC(=O)Nc2ccc([N+](=O)[O-])cn2)cc1C	none
CNC(=O)c1ccccc1S(=O)(=O)c1ccccc1C#N	none
COc1ccc(CSc2nnnn2C)cc1F	none
CCCCn1c(SCC(=O)c2ccc3c(c2)OCCO3)nnc1-c1ccco1	none
O=S(=O)(N1CCCCCC1)N1CCN(S(=O)(=O)N2CCCCC2)CC1	none
CC(CC(=O)Nc1cc([N+](=O)[O-])ccc1Cl)c1ccccc1 (stereo unspecified)	VCAM1 pot 52.6 | VCAM1 pot conf inactive
O=C(CCCn1c(=O)c2ccccc2n(CC(=O)NCc2ccco2)c1=O)NCc1ccco1	VCAM1 pot inconclusive | VCAM1 pot conf inactive
Cc1ccc(C(C)C)c(OC(=O)/C=C/c2ccccc2)c1	none
CCC(CC)C(=O)c1c[nH]c(C(=O)NCC2CCCO2)c1 (stereo unspecified)	none
Cn1c(/N=C/c2c[nH]c3ccccc23)nc2ccccc21	none
CS(=O)(=O)N(Cc1ccco1)CC(O)Cn1cc(C=O)c2ccccc21 (stereo unspecified)	none
Cc1cc(N2CCOCC2)nc(SCc2ccc(Cl)cc2Cl)n1	none
COc1ccc(Cl)cc1NC(=O)COc1cccc(-n2cnnn2)c1	VCAM1 pot inconclusive | VCAM1 pot conf inactive
O=C(NCc1ccco1)c1ccc(S(=O)(=O)c2cccc(S(=O)(=O)N3CCOCC3)c2)cc1	VCAM1 pot inconclusive | VCAM1 pot conf inactive
CN1CCCCc2c1[nH]c1ccccc1c2=O	none
Cn1c(/C=N/n2cnnc2)nc2ccccc21	VCAM1 pot inconclusive | VCAM1 pot conf inactive
Fc1ccc(CSc2ncnc3sc4c(c23)CCCC4)cc1	none
CCn1c(SCC(=O)N2CCN(c3ccccc3)CC2)nnc1-c1c[nH]c2ccccc12	none
CCN1C(=O)C(CC(=O)Nc2ccc(Br)cc2)N(CCCc2ccccc2)C1=S (stereo unspecified)	none
CCOc1ccc2nc(SCC(=O)NC(=O)NCc3ccco3)[nH]c2c1	none
CCOC(=O)C(NC(C)=O)(N1CCc2ccccc2C1)C(F)(F)F (stereo unspecified)	none
C=CCNc1sc(C(=O)c2ccccc2)c(N)c1C#N	none
COC(=O)NNC(=O)c1ccccc1C	none
CC(Oc1ccc(Cl)cc1Cl)C(=O)Nc1ccc2oc(-c3ccncc3)nc2c1 (stereo unspecified)	none
CCOC(=O)Cc1csc(NC(=O)CSc2nnnn2-c2ccc(C)cc2C)n1	none
O=S(=O)(NCc1ccccc1)c1ccc(S(=O)(=O)N(Cc2ccccn2)C2CCCC2)cc1	VCAM1 pot inconclusive | VCAM1 pot conf inactive
Cc1cc(NCCN(C)C)n2nc(-c3cccs3)cc2n1	VCAM1 pot 40.9 | VCAM1 pot conf inactive
Cc1cccc(C)c1NS(=O)(=O)c1ccc(F)cc1	none
COCc1cc(Sc2ccc(Cl)cc2Cl)nc(-c2ccccc2)n1	none
CN(C)CCCN1C(=O)C(=O)/C(=C(/O)c2ccc3c(c2)OCO3)C1c1ccccn1 (stereo unspecified)	none
CCCCOC(=O)Nc1nc(CC(=O)OCC)cs1	VCAM1 pot inconclusive | VCAM1 pot conf inactive
CCCc1cc(C(N)=O)c(NC(C)=O)s1	none
C=CCOn1c(=O)c(=O)n(OCc2ccccc2)c2ccccc21	VCAM1 pot 96 | VCAM1 pot conf inactive
CC(C)(C)C(=O)N1CCN(c2c(Cl)cccc2[N+](=O)[O-])CC1	none
COc1ccc(Cl)cc1N(CC(=O)Nc1ccccc1SC)S(C)(=O)=O	none
C#CC1(O)CC(C)NCC1(C)CCC#N (stereo unspecified)	none
Cn1cc(SCC(=O)N2CCCc3ccccc32)c2ccccc21	none
CCCN(CCC)C(=O)CSc1nc2ccccc2c(=O)n1C1CCCC1	VCAM1 pot 63 | VCAM1 pot conf inactive
CC1N/C(=C\C(=O)c2ccccc2)N(O)C1(C)C (stereo unspecified)	none
Cc1ccc(CNC(=O)CSc2ncccn2)cc1	none
Cn1c(Sc2ccc(C(F)(F)F)cc2[N+](=O)[O-])nnc1-c1ccccc1	none
Cc1cc(C)nc(N(C#N)CN2C(=O)c3ccccc3S2(=O)=O)n1	none
COc1ccc(S(=O)(=O)Nc2nc3n(n2)C(c2ccc(Cl)cc2)CC(=O)N3)cc1 (stereo unspecified)	none
O=C(c1cn(-c2ccccc2)nc1-c1cccs1)N1CCN(c2ccccn2)CC1	none

Assay outcomes: PubChem BioAssay, Columbia University Molecular Screening Center
